# Results as given in PubChem BioAssay (Tox21).
# Records with an inconclusive call do not appear. Active and inactive are the calls of the source. Calls come from the whole dose curve.
# Assay: qHTS assay to identify small molecule agonists of the endoplasmic reticulum stress response signaling pathway - cell viability counter screen (AID 1159517); note: nearly all actives have a fitted effect of over 50% in size
# Details: ESRE-bla HeLa viability, CellTiter-Glo luminescence, 5 h; series mostly up to 61 µM; activity change, negative = cytotoxicity: at the top concentration
# Procedure, shortened: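 HeLa cells carrying an ESRE-driven beta-lactamase reporter receive compound for 5 hr at 37 C. Cell viability is then gauged with CellTiter-Glo by luminescence, 30 min at room temperature.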
# % is set by controls: 0 for no effect and ±100 for the full control effect.
row,SMILES,"activity change, negative = cytotoxicity"
1,O=[N+]([O-])c1cccc(S(=O)(=O)NCCNS(=O)(=O)c2cccc([N+](=O)[O-])c2)c1,5.05% (inactive)
2,CCCCC(CC)COC(=O)COc1ccc(Cl)cc1C (centres undefined),13.9% (inactive)
3,CN1CCN(c2c(F)cc3c(=O)c(C(=O)O)cn4c3c2OCN4C)CC1,3.5% [at 28.5 µM] (inactive)
4,O=C1NCCN1,-15.6% (inactive)
5,C=CC(C)(O)CCCC(C)CCCC(C)CCCC(C)C (centres undefined),1.49% (inactive)
6,COc1cc2c(N3CCN(C(=O)Nc4ccc(OC(C)C)cc4)CC3)ncnc2cc1OCCCN1CCCCC1,-0.465% (inactive)
7,OC(CCCN1CCCCC1)(c1ccccc1)c1ccccc1,-14.7% (inactive)
8,Nc1c(I)cc(I)c(C(=O)N(CCC(=O)O)c2ccccc2)c1I,-1.41% (inactive)
9,Nc1nccs1,-0.459% (inactive)
10,O=C(O)c1snc(Cl)c1Cl,1.24% (inactive)
11,CCC1(C)CC(=O)NC1=O (centres undefined),13.6% (inactive)
12,C/C(=N/NC(=O)c1ccncc1)C(=O)O,-8.73% (inactive)
13,CCn1nc(C)c2c1C(=O)NCC(c1ccc(O)cc1)=N2,-2.31% (inactive)
14,Cc1ccccc1N1C(=O)c2cc(S(N)(=O)=O)c(Cl)cc2NC1C (centres undefined),22.1% (inactive)
15,O=S(=O)(c1ccccc1)c1ccc(Cl)cc1,-7.51% (inactive)
16,Nc1nc(Cl)nc2c1ncn2[C@@H]1O[C@H](CO)[C@@H](O)[C@@H]1F,-14.3% (inactive)
17,CC(C)C(=O)O,0.887% (inactive)
18,CCOC(=O)C(C)Oc1ccc(Oc2nc3ccc(Cl)cc3o2)cc1 (centres undefined),11.8% (inactive)
19,Oc1cc(O)c(Cl)cc1Cl,8.05% [at 78.8 µM] (inactive)
20,C[C@@H]1C[C@H]2[C@@H]3CCC4=CC(=O)C=C[C@]4(C)[C@@]3(F)[C@@H](O)C[C@]2(C)[C@H]1C(=O)CO,3.12% (inactive)

row,SMILES,"activity change, negative = cytotoxicity"
1,O=S1OCCO1,7.74% [at 78.8 µM] (inactive)
2,CC(=O)Nc1ccccc1C,3.72% [at 78.8 µM] (inactive)
3,Nc1ccc(S(=O)(=O)O)c(N)c1,-12.9% (inactive)
4,CCCCN(CCCC)CCCOC(=O)c1ccc(N)cc1,6.18% (inactive)
5,C=CC(C)=CCC=C(C)C,-6.13% (inactive)
6,CCC(C)=O,-0.476% (inactive)
7,COC(=O)[C@@H]1CC2=CC(=O)CC[C@]2(C)[C@@]23O[C@@H]2C[C@@]2(C)[C@@H](CC[C@@]24CCC(=O)O4)[C@H]13,0.885% (inactive)
8,NC(=O)Nc1ccc(Cl)cc1,4.65% (inactive)
9,Cc1ccc(S(=O)(=O)NC2CCCCC2)cc1,-24.5% (inactive)
10,CO[Si](C)(OC)OC,4.85% (inactive)
11,CCCCOC(=O)CCS,-2.47% (inactive)
12,CCOc1cc(N)c(Cl)cc1C(=O)NCC1CN(Cc2ccc(F)cc2)CCO1 (centres undefined),3.6% (inactive)
13,CN1CCCN=C1/C=C/c1cccs1,1.01% (inactive)
14,CCCCCCCCCOC(C)=O,21.3% (inactive)
15,Cn1c(=O)c2c(ncn2CC(=O)O)n(C)c1=O,-1.18% (inactive)
16,N#C[C@@H]1C[C@@H]2C[C@@H]2N1C(=O)[C@@H](N)C12CC3CC(CC(O)(C3)C1)C2,-11.4% (inactive)
17,O=C(O)c1ccc(CO)o1,-1.18% [at 78.8 µM] (inactive)
18,CN1Cc2cc(C(=O)N3CCC(C4CCNCC4)CC3)ccc2N[C@@H](CC(=O)O)C1=O,15.6% (inactive)
19,CC1(C)C2=CCCC(C)(C)[C@]23CC[C@H]1C3,-7.95% (inactive)
